Screens as filed in PubChem BioAssay.
JMJD2E inh: qHTS Assay for Inhibitors of Human Jumonji Domain Containing 2E (JMJD2E); Lysine-specific demethylase 4E (Homo sapiens), B2RXH2; actives 1.6% (n = 230,000); AID 2147, 2009; Potency, µM (titrated, usually from 57.1 µM), for inactives: at the top dose activity change, negative = inhibition, usual class: inhibitors; JMJD2E catalytic domain, FDH-coupled NADH fluorescence (FDH is formaldehyde dehydrogenase);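 also: potency is read from the fitted curve at half-maximal effect; 0% = wells with enzyme and -100% = buffer wells without enzyme; nearly all actives have a fitted effect of over 50% in size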
Lamin A splicing: qHTS Assay for Modulators of Lamin A Splicing | HeLa LMNA splicing GFP/RFP minigene ratio, 48 h | Potency, µM (series often up to 46.1 µM), inactives show at the highest dose ratio change, negative = inhibition, most hits filed as inhibitors | actives 0.01% (n = 200,000) | AID 1487, 2009; active = well fitted inhibition curve with a large enough effect in the signal ratio, with a control signal flat, not every such curve was filed as active; inconclusive = small, poorly fitted or top-dose-only effect, or effect the other way, or a change in a side signal; the % refers to the signal ratio; also: potency is read from the fitted curve at half-maximal effect; % is scaled to controls: 0 for no effect and ±100 for the full control effect
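S3 HeLa stable clones carrying a lamin A-EGFP splicing minigene plus DsRed2 were seeded at 600 cells/well in Opti-MEM with 2% FBS, pin-dosed and incubated 48 h at 37°C. Acumen cytometry (488 nm) gave the GFP/RFP total-intensity ratio.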
ALDH1A1 block: qHTS Assay for Inhibitors of Aldehyde Dehydrogenase 1 (ALDH1A1); Purified ALDH1A1, NADH fluorescence, propionaldehyde substrate; Potency, µM (doses to about 75.3 µM), inactives show at the highest dose activity, negative = inhibition, usual class: inhibitors; actives 7.3% (n = 220,000); active = well fitted inhibition curve with a large enough effect, not every such curve was filed as active; inconclusive = small, poorly fitted or top-dose-only effect, or another doubt; inactive = no such curve, though single readings can be large or run the other way;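 also: potency is read from the fitted curve at half-maximal effect; plate controls were no enzyme wells and a reference inhibitor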
Target sequence (P00352 whole entry, looked up): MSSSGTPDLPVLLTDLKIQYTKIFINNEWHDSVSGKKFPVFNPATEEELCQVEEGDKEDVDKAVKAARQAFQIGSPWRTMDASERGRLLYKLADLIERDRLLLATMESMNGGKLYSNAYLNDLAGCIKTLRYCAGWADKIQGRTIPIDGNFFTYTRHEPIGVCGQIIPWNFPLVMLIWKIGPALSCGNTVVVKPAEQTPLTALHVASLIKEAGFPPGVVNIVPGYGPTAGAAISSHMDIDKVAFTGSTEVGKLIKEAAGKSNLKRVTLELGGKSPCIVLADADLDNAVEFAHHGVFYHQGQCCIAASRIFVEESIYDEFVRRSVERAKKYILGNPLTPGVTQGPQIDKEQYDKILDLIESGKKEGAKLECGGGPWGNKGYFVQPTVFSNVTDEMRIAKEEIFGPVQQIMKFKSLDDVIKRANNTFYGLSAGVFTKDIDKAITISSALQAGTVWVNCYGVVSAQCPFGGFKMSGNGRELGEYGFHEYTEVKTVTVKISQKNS
G9a inh: qHTS Assay for Inhibitors of Histone Lysine Methyltransferase G9a; G9a H3K9 monomethylation, AlphaScreen, 2 h; Potency, µM (highest dose often 102 µM), without a hit: at the highest dose activity, negative = inhibition, most hits filed as inhibitors; actives 8.8% (n = 350,000); also: potency is read from the fitted curve at half-maximal effect; % is scaled to controls: 0 for no effect and ±100 for the full control effect; nearly all actives have a fitted effect of over 75% in size
Target sequence (Q96KQ7 913-1193 limits assumed): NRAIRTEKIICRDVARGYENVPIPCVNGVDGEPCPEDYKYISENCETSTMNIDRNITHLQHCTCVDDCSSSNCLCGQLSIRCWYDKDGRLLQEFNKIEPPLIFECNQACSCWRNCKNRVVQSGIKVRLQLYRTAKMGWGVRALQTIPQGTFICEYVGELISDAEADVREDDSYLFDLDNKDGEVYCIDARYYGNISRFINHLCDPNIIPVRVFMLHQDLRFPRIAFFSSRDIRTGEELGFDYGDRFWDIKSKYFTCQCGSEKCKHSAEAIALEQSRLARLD
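Using a bead-based AlphaScreen, monomethylated H3K9 product from 2 h room-temperature reactions (G9a 20 nM, peptide 500 nM, SAM 20 uM) was detected with 0.5 ug/mL rabbit anti-H3K9me1 antibody.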
miR-21 reporter: qHTS Assay for Modulators of miRNAs and/orActivators of miR-21; 340,000 tested, under 10 active; HeLa miR-21 FLuc reporter, luciferase, 48 h; Potency, µM (highest dose often 38.3 µM), for the others: top-dose activity change, positive = activation, most hits filed as activators;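 also: % of control where 0% means no effect; miR-21 action dims this reporter so a rising signal means less miR-21 action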
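Using DMEM plus 10% FBS, HeLa miR-21-FLuc cells are incubated with test compounds (final up to about 40uM) for 48 hours; firefly luciferase signal is then imaged following reagent-mediated lysis.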
Sfp inh: qHTS Assay for Inhibitors of Bacillus subtilis Sfp phosphopantetheinyl transferase (PPTase); actives 3.5% (n = 310,000); Potency, µM, inactives show largest response in the series, negative = inhibition, hits mostly inhibitors; 4'-phosphopantetheinyl transferase ffp (Bacillus subtilis), Q9F4F7; Biochemical Sfp PPTase activity, qHTS;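 also: the enzyme is Sfp with the accession as filed and its product quenches rhodamine fluorescence; potency is read from the fitted curve at half-maximal effect; 0% = enzyme reaction without inhibitor and -100% = no enzyme wells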
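With Hepes-Na pH 7.6 buffer containing 10 mM MgCl2, Sfp (15 nM) modified BHQ-2-YbbR (12.5 uM) using rhodamine-CoA (5 uM). Two reads 30 minutes apart at 525/598 nm yielded each well's rate.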
An asterisk follows results filed as active; ? = inconclusive; / = no result shown; [ ] = dose if it differs, or a comment. Compounds with a hit are over-represented: about 13% of the library has one in this group of screens. Unless noted, calls follow the shape of the dose curve; as a rule, active = well fitted curve in the direction sought with a large enough effect; inconclusive = small, poorly fitted or top-dose-only effect, or another doubt; inactive = no such curve, though single readings can be large; an effect the other way counts as inactive or inconclusive.

SMILES	JMJD2E inh	Lamin A splicing	ALDH1A1 block	G9a inh	miR-21 reporter	Sfp inh
C/C(=N\Nc1ccccc1C)c1cccnc1	/	/	/	1.41µM*	-5.2%	2.6%
Cn1ncc(Cl)c1C(=O)Nc1nc2ccc(Cl)cc2s1	?	-19.4%	?	7.94µM*	-50.8%	-24.1%
O=C(c1cccc(Cl)c1)N1CCN(Cc2ccc3c(c2)OCO3)CC1	/	/	/	/	6.1%	16.0%
COc1ccc(OCC(=O)Nc2ccc(C(=O)Nc3ccccc3C(=O)O)cc2)cc1	/	/	/	-15.3%	-2.9%	23.5%
Cc1ccc(S(=O)(=O)Oc2cccc(/C=N/Nc3ccc(C(=O)O)cc3)c2)cc1	-10.1%	/	/	-49.9%[59 µM]	-69.7%	13.3%
Cc1sc2nc(SCC(=O)NCCO)n(C)c(=O)c2c1C	-3.1%	-7.7%	8.8%	-4.8%[59 µM]	-0.6%	12.5%
CCC(C)NC(=S)Nc1ccc(C(=O)OC)cc1 (stereo not given)	7.6%	/	7.5%	7.5%	-8.2%	12.0%
CC(=O)N1c2ccc(S(=O)(=O)N3CCCCC3)cc2CC1C(=O)NCc1ccccc1C (stereo not given)	/	/	/	-39.4%	-3.1%	12.8%
O=C(CSc1cccc2cccc(Cl)c12)OCC(=O)N1CCN(C(=O)c2ccco2)CC1	-2.9%	1.1%	11.2µM*	79.4µM*	-2.5%	-10.0%
CC(C)(C)c1ccc(O)c(CN(Cc2cc(C(C)(C)C)ccc2O)c2ccccc2)c1	/	/	8.1%[13.5 µM]	/	/	/
c1cncc(-c2ccc3ncnc(NC4CCNCC4)c3c2)c1	/	1.8%	-6.0%	-26.8%[0.501 µM]	/	14.9%
CC(=O)Nc1ccc(C(=O)NC2CCSc3ccccc32)cc1 (stereo not given)	/	/	/	14.1µM*	-16.6%	5.7%
COc1cc2c(cc1OC)C(C)N(C(=O)Cn1ncc3c1-c1ccccc1OC3)CC2 (stereo not given)	-2.3%	-11.0%	12.1%	79.4µM*	-10.1%	4.5%
Cc1ccc(NC(=O)c2ccc(CNS(=O)(=O)c3ccc4c(c3)C(C)(C)C(=O)N4C)cc2)cc1F	/	/	/	2.0%[59 µM]	?	/
COc1ccc(NC(=O)Cc2ccsc2)cc1S(=O)(=O)N1CCOCC1	/	/	/	9.1%[12.7 µM]	/	/
Cc1ccc(C(=O)NNC(=O)CCCN2C(=O)/C(=C/c3ccccc3Cl)SC2=S)cc1	?	-24.3%	-0.8%	17.5%[59 µM]	?	?
O=C(/C=C/c1ccc([N+](=O)[O-])cc1)Nc1cccc(C(=O)Nc2ccccc2C(=O)O)c1	/	/	/	44.7µM*	8.6%	22.2%
COc1ccc(-c2csc3nc(-c4ccccc4C)oc(=O)c23)cc1OC	/	/	/	2.2%[59 µM]	-1.6%	/
O=C1CCCC2=C1C(c1ccc(O)cc1)c1c(ccc3ccccc13)N2 (stereo not given)	?	-1.0%[46 µM]	?	?	0.3%	50.1µM*
COc1ccc(-c2onc3ccc(C(=O)/C=C/N(C)C)cc23)cc1	/	/	/	-29.8%	3.7%	5.0%
COc1ccc(-c2cn3cccnc3n2)cc1NC(=O)c1cc(C)cc(C)c1	/	?	/	5.8%[59 µM]	0.4%	/
C[n+]1c2n(c3ccccc31)N=C(c1ccc(-c3ccccc3)cc1)CS2	-10.3%	-6.6%[46 µM]	-14.7%	?	?	-16.2%
CC(=O)C1=C(O)C(=O)N(c2ccc(O)cc2)C1c1cccc([N+](=O)[O-])c1 (stereo not given)	/	/	/	50.1µM*	2.3%	25.4%
Cc1c(Cl)cccc1NS(=O)(=O)c1ccc(NS(=O)(=O)c2ccc3c(c2)OCCO3)cc1	/	/	/	?	1.3%	/
O=C(O)C1C2C=CC(O2)C1C(=O)Nc1ccc(S(=O)(=O)Nc2ccccc2)cc1 (stereo not given)	-1.6%	-15.7%	1.12µM*	?	-1.3%	-91.0%
SMILES	JMJD2E inh	Lamin A splicing	ALDH1A1 block	G9a inh	miR-21 reporter	Sfp inh
CC1CCc2nc3ccc(S(=O)(=O)N4CCC(C(=O)NC(C)c5ccccc5)CC4)cc3c(C(=O)O)c2C1 (stereo not given)	/	/	/	50.1µM*	-1.3%	7.0%
COc1ccc(N2CCN(c3ccc(C(N)=O)cc3[N+](=O)[O-])CC2)cc1	-6.0%	-23.2%[46 µM]	-4.5%	?	9.6%	-17.4%
CCN1CCN(c2cc(N3CCc4ccccc4C3)c(F)cc2[N+](=O)[O-])CC1	5.4%	?	7.0%	39.8µM*	13.4%	-7.6%
COC(=O)C1OC(=O)C2OC23[C@]2(C)C(OC(C)=O)CC4C(C)(C)C(=O)CC[C@]4(C)C2CC[C@@]13C (stereo not given in full)	9.4%	3.9%	-2.5%	/	/	12.0%
NC(=O)c1ccc(NC(=O)CCC(=O)c2cccs2)cc1	/	/	/	50.1µM*	3.2%	4.3%
Cc1cc(C(=O)Nc2sc3c(c2C#N)CCC(C(C)(C)C)C3)no1 (stereo not given)	?	0.4%	?	?	-4.0%	-2.2%
C=CCn1c(SCC(=O)N2CCc3ccccc3C2)nc2ccccc2c1=O	-2.3%	4.0%	12.6µM*	7.2%	15.6%	-13.7%
Cc1cc(Br)ccc1N=C1NC(=O)CS1	/	/	/	20µM*	-5.5%	39.8µM*
S=c1c2c(nc3nc[nH]n13)CCC2	?	/	/	/	-4.5%	14.1µM*
Nc1ncncc1-c1ccc2ccccc2c1	?	/	/	-20.8%[12.7 µM]	-2.9%	16.8%
Cc1ccc(Nc2nc(-c3sc(NC(=O)c4cccc(Cl)c4)nc3C)cs2)cc1	-5.9%	?	15.8µM*	25.1µM*	-16.2%	-2.5%
CCC1=[N+](C)CCn2c(C)ccc21	-5.6%	12.0%	-13.1%	1.78µM*	0.6%	8.5%
O=C(Nc1cccc(O)c1)c1cc(S(=O)(=O)N2CCCC2)ccc1Cl	-2.1%	?	5.01µM*	-8.2%	16.3%	5.4%
CC(=O)N1CCOCCOCCN(C(C)=O)CCOCC1	0.4%	/	-11.5%	-5.9%	-1.1%	9.8%
FC(F)Oc1ccc(-c2csc(NNC3=NCCCCC3)n2)cc1	-3.5%	/	?	12.6µM*	-12.1%	22.4µM*
CCN1C2=C(C(=O)CCC2)C(c2ccc(O)cc2)C2=C1CCCC2=O	-29.9%	-4.4%	?	20µM*	-1.7%	12.3%
CCC1CCCCN1C(=O)CCS(=O)(=O)c1cc2c(cc1C)NC(=O)CO2 (stereo not given)	/	?	/	8.91µM*	-3.5%	/
CC(C)n1c(=O)[nH]c2ccccc21	-3.4%	15.3%	12.0%	8.3%	-11.4%	5.9%
CC(C)=C(C#N)c1nc2ccccc2s1	0.5%	-2.6%	-6.7%	-13.3%	-9.9%	0.5%
Cc1cccc(Cn2c(O)c(N=NC(=S)Nc3ccccc3F)c3ccccc32)c1	-0.5%	/	?	8.91µM*	-0.9%	3.5%
O=S1(=O)C=C(Sc2nc3ccccc3s2)c2ccccc21	?	?	14.1µM*	?	?	50.1µM*
N=c1c(S(=O)(=O)c2ccc(Cl)cc2)cc2c(=O)n3ccccc3nc2n1C1CCCC1	/	/	/	18.2%	-2.0%	0.3%
